This is an account of results in PubChem BioAssay AID720650 (Broad Institute, 2013).

Unmarked numbers belong to inactive results. Calls of active or inactive are those of the source. No rule for the calls is given here.

The nature of this assay: Biochemical counterscreen for C difficile toxins, absence of UDPG, inhibitor dose response (AID 720650). The conditions noted are these: series mostly up to 19.5 µM. (The purpose of a counterscreen is to sort out artefacts and off-target activity.)
Broadly, the AC50 is the concentration giving half of the maximal activity seen. Turning to `Cc1cc(C(=O)Nc2ncc(C)s2)c2ccccc2n1`, the AC50 result was “inactive”.

Take `CCOc1ccccc1/C=C/c1onc(C)c1S(=O)(=O)N1CCC(C(=O)N2CCCCCC2)CC1`: the AC50 result was “inactive”.

In the case of `O=c1c2oc3nc4c(cc3c2ncn1CCCc1ccccc1)CCCC4`, the AC50 entry was “inactive”.

On to `Cc1cccc(/C=C/c2onc(C)c2S(=O)(=O)N2CCC(C(=O)N3CCCCCC3)CC2)c1`, for which the AC50 result was “inactive”.

As for `C=CC[C@@H](CC(=O)N(CCO)Cc1ccccc1)C(=O)NC[C@@H](OC(=O)[C@@H](CC=C)CC(=O)OC(C)(C)C)c1ccccc1`, the AC50 entry is “inactive”.

Consider `Cc1cccc(-n2c(=O)c3ccccc3n3c(=S)[nH]nc23)c1C`, for which the AC50 result was “inactive”.

As for `Cc1cccc(OCCC(=O)NCC(=O)Nc2cccc(C)c2C)c1`, the half-maximal activity concentration (AC50) was 16.4 µM (active).

Take `CCCNC(=O)C[C@H]1CC[C@@H]2[C@@H](COc3ccc(NC(=O)c4ccc5c(c4)OCO5)cc3C(=O)N2C)O1`: the AC50 was above 39 µM.

For the compound `Cc1ccc(C)c2c1cc(C)c1nnc(SCC(=O)NCc3ccc4c(c3)OCO4)n12`, the AC50 is 13.1 µM (active).

In the case of `Cc1cc(-c2ccc(NS(=O)(=O)c3ccccc3)c(C)c2)ccc1NS(=O)(=O)c1ccccc1`, the AC50 result is “inactive”.

For `CN1CCN(C(CNC(=O)c2ccc(Br)o2)c2ccc(F)cc2)CC1` (stereo not given), the AC50 result was “inactive”.

In the case of `Cc1cc(N/N=C/c2ccncc2)nc2ccccc12`, the AC50 entry is “inactive”.

Turning to `CC1(C)CC(=O)C(C=Nc2ccc(N)cc2)=C(O)C1`, the AC50 result is “inactive”.

`CCc1cc(-c2n[nH]c(C)c2-c2nc(C)cs2)c(O)cc1OC`: the AC50 is above 39 µM.

For `COc1ccc(C(=O)NC(CC(=O)O)c2cc([N+](=O)[O-])ccc2Cl)c(SC)c1` (stereo not given), the AC50 result is “inactive”.
